About 7,900 targets were measured; listed, in parts, are those with a hit and a random draw of the rest. About 0.6% of all pairs of compound and target were hits.

Sequence of UniProt Q7Z4Q2 (Q7Z4Q2 whole entry, looked up): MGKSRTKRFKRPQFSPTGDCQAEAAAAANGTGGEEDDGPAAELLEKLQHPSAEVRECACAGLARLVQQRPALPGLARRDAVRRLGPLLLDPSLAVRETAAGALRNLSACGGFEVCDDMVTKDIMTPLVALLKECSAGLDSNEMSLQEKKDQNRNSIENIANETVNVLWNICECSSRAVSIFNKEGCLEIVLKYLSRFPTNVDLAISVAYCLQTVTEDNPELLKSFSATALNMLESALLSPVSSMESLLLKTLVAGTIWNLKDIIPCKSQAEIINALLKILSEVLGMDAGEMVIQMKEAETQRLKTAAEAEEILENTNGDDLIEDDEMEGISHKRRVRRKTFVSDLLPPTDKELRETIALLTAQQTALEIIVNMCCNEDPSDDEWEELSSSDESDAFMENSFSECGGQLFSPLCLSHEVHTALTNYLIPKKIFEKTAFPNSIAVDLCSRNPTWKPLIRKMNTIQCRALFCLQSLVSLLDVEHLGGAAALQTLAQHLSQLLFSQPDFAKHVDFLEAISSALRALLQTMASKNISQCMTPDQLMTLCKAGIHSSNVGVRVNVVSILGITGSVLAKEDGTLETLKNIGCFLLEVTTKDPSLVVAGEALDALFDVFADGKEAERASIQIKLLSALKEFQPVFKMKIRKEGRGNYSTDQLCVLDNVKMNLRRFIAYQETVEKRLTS
Sequence of UniProt Q00688 (Q00688 whole entry, looked up): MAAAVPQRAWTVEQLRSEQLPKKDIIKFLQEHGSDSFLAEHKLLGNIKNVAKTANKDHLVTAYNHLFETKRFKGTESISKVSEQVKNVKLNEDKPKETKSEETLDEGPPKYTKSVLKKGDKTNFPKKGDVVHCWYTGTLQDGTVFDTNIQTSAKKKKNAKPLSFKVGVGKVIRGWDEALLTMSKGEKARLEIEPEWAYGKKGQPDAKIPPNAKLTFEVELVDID
Sequence of UniProt Q8TEQ6 (Q8TEQ6 whole entry, looked up): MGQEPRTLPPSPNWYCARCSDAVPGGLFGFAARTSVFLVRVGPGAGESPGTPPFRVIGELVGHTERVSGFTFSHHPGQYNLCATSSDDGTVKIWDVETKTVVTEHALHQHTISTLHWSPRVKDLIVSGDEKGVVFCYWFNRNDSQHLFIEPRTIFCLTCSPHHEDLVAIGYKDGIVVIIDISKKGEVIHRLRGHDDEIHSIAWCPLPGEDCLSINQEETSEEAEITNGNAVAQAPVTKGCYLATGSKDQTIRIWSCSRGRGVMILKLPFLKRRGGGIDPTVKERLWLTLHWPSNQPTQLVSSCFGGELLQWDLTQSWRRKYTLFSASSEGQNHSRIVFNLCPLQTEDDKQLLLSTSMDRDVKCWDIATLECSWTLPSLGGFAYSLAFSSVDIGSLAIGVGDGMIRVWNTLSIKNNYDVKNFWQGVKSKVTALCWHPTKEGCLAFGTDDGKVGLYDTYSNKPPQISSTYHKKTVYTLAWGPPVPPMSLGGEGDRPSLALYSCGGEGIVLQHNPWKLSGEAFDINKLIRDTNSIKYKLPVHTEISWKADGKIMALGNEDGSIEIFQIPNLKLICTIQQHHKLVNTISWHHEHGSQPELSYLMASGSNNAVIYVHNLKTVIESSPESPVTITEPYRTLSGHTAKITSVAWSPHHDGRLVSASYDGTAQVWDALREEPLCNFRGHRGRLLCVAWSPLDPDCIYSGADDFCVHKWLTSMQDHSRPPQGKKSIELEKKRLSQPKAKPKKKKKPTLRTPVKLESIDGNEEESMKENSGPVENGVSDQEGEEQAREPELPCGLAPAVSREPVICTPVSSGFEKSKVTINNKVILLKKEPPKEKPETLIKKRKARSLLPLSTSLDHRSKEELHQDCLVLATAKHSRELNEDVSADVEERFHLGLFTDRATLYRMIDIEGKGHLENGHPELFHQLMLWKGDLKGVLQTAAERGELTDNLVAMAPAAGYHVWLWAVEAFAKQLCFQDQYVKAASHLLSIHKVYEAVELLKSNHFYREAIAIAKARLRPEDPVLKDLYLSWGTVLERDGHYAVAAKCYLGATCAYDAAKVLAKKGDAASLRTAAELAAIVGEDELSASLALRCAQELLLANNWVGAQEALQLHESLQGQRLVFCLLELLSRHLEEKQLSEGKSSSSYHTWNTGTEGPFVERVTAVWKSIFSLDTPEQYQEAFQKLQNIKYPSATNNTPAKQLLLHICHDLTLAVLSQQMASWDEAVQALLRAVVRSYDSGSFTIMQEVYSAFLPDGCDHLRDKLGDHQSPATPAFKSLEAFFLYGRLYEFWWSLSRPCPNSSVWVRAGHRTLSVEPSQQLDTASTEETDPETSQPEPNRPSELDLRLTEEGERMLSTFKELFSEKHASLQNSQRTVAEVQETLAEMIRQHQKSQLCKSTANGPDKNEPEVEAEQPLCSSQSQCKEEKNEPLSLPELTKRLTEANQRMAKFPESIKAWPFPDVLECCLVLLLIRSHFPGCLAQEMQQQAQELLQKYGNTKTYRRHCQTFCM
Sequence of UniProt Q96HJ9 (Q96HJ9 whole entry, looked up): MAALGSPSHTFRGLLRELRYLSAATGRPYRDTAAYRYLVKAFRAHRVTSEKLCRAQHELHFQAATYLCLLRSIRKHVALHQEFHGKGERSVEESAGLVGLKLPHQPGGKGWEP
Sequence of UniProt Q86VQ1 (Q86VQ1 whole entry, looked up): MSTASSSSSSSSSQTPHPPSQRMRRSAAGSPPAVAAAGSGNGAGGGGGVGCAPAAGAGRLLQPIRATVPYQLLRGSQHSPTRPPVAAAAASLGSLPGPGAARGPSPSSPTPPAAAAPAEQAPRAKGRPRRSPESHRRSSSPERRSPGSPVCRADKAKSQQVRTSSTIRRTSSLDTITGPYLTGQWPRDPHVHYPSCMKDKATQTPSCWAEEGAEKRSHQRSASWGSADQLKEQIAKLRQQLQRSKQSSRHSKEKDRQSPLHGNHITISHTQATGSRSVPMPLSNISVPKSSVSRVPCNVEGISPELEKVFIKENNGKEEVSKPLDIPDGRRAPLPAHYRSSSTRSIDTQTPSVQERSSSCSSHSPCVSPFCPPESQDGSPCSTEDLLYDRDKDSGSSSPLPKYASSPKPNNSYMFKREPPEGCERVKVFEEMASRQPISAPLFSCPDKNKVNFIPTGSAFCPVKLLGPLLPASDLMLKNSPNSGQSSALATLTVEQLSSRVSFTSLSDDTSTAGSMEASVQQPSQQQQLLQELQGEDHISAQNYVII
Sequence of UniProt Q5JWF2 (Q5JWF2 whole entry, looked up): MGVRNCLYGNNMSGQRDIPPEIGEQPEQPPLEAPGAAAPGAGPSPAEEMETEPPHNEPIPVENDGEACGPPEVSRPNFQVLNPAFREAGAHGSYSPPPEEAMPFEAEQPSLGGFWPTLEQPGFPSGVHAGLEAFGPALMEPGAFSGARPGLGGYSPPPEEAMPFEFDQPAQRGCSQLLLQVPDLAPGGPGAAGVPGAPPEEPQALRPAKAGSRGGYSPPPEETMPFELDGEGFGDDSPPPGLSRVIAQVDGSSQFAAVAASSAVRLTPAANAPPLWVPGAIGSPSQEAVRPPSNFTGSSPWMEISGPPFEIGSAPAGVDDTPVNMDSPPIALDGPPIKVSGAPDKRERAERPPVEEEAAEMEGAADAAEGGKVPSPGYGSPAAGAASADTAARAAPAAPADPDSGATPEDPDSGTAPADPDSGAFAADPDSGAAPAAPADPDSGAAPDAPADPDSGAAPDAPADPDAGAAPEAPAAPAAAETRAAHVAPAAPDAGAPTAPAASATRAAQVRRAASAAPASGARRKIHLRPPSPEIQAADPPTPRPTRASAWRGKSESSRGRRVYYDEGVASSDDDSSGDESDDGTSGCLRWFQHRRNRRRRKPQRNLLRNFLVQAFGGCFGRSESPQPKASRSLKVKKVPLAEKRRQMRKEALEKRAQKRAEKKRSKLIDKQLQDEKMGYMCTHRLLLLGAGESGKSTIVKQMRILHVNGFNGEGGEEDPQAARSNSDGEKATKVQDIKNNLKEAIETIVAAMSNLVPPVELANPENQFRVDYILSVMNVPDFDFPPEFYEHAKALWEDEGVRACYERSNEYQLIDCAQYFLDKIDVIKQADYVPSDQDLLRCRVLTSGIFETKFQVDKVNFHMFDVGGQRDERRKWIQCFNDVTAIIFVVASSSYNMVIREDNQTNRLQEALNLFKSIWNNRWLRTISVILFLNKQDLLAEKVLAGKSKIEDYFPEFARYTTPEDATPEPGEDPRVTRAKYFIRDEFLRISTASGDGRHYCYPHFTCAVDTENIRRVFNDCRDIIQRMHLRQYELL
Sequence of UniProt O15228 (O15228 whole entry, looked up): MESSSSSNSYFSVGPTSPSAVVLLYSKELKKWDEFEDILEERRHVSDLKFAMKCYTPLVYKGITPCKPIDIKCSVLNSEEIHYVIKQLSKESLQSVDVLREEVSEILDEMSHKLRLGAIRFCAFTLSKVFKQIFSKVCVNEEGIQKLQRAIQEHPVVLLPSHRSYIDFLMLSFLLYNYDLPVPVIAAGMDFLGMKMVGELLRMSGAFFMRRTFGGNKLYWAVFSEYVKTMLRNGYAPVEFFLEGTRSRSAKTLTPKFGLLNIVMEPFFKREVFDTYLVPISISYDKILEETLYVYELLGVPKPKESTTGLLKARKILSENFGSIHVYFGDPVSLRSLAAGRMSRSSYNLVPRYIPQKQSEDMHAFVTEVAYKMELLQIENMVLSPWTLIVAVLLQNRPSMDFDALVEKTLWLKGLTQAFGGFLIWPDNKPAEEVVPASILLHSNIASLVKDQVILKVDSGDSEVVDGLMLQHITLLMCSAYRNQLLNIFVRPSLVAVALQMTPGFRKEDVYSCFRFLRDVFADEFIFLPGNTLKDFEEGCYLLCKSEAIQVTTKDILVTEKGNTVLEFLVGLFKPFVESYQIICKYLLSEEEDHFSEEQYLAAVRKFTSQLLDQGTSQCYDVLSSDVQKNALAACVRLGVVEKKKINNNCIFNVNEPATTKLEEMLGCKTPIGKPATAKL
Sequence of UniProt P60520 (P60520 whole entry, looked up): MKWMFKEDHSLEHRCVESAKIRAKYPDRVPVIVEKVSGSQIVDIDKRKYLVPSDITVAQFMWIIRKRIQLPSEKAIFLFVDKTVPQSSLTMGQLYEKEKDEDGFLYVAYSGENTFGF

Compound in the experiment: FC(F)(F)c1ccc(/C=C/c2nc(COc3ccc(CCCCn4ccnn4)cc3)co2)cc1 [mubritinib]
Description: log2 fold change, soluble protein after heating vs DMSO (PISA); higher = thermal stabilisation; K562 cells, 10 uM, 30 min; active = over 0.2 and 3.5 SD of the protein, either way, in both replicates (recomputed). The method, boiled down:
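K562 cells (2×10^6 cells/mL) were treated with 10 μM compound for 30 min, and aliquots were heated for 3 min over 48°C-58°C. Pooled aliquots were extracted in PBS with 0.5% NP-40 at 4°C, and the supernatant after 21,000xg for 90 min was measured by TMTpro 16plex LC-MS/MS with channel sums equalised. Reported thermal stability, relative to control samples and from duplicates, is a log2 fold change.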
Regarding FUBP3 (UniProt Q96I24), the log2 fold change is -0.052 (inactive).
Then FKBP3 (UniProt Q00688), with 0.017 (inactive).
For HDAC6 (UniProt Q9UBN7), the log2 fold change was 0.086 (inactive).
Then GALK1 isoform 2 (UniProt P51570), with 0.01 (inactive); and IFRD2 isoform 2 (UniProt Q12894), with 0.073 (inactive).
As for FKBP7 (UniProt Q9Y680), the log2 fold change is 0.031 (inactive).
Regarding HEATR3 (UniProt Q7Z4Q2), the log2 fold change was -0.079 (inactive).
Regarding FKBP4 (UniProt Q02790), the log2 fold change was 0.012 (inactive).
With GABARAPL2 (UniProt P60520) the figure was 0.03 (inactive).
Then GIGYF2 (UniProt Q6Y7W6), with -0.03 (inactive); and GSR (UniProt P00390), with 0.024 (inactive).
With GNAS (UniProt Q5JWF2) the figure was -0.035 (inactive).
In the case of HIST2H2BF isoform 2 (UniProt Q5QNW6), the log2 fold change was -0.173 (inactive).
For HLTF (UniProt Q14527), the log2 fold change was 0.051 (inactive).
As for GALNT4 (UniProt Q8N4A0), the log2 fold change was 0.035 (inactive).
Then FBXO7 (UniProt Q9Y3I1), with 0.07 (inactive); and GMEB1 (UniProt Q9Y692), with -0.03 (inactive); and GLUD1 (UniProt P00367), with 0.046 (inactive).
Then FANCI (UniProt Q9NVI1), with 0.086 (inactive).
Regarding HDAC10 (UniProt Q969S8), the log2 fold change is 0.116 (inactive).
Then FUCA1 (UniProt P04066), with -0.008 (inactive); and GUK1 isoform 2 (UniProt Q16774), with 0.397 (active); and GOLGB1 isoform 2 (UniProt Q14789), with 0.017 (inactive).
For FANCD2 isoform 1 (UniProt Q9BXW9), the log2 fold change was 0.052 (inactive).
For IDH3A (UniProt P50213), the log2 fold change is 0.06 (inactive).
Take GLCCI1 (UniProt Q86VQ1): the log2 fold change is 0.011 (inactive).
With FMC1 (UniProt Q96HJ9) the figure was 0.016 (inactive); with GABPA (UniProt Q06546), 0.019 (inactive); with GEMIN5 (UniProt Q8TEQ6), 0.043 (inactive).
GLS (UniProt O94925): the log2 fold change was -0.285 (inactive).
With HEXA (UniProt P06865) the figure was 0.023 (inactive); with GEMIN2 (UniProt O14893), -0.048 (inactive).
With GNPAT (UniProt O15228), the log2 fold change was 0.005 (inactive).
Then HNRNPH2 (UniProt P55795), with -0.115 (inactive); and HNRNPH1 (UniProt P31943), with -0.044 (inactive).

The values are drawn from the supplement of paper PMC10849652.
